# PubChem BioAssay (NCI)
# This is part of a sample that, as a whole, favours compounds with a hit. Of some 79,000 tested, about 15% had one in any assay. A number with no mark means an inactive call. Active and inactive are the calls of the source. Cut-off read from the data, not from the text of the source: active = growth inhibition above about 70%; inactive = the rest.
# How the values were obtained:
# [1] = NCI Yeast Anticancer Drug Screen. Data for the rad50 strain (AID 155);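 note: 0% = growth of vehicle-only cultures of the same strain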; conditions: S. cerevisiae rad50 strain growth inhibition, hits give high values
# Outline: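 Genetically altered yeast (DNA repair pathway); compound treatment; growth inhibition vs vehicle ctrl.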
# [2] = NCI Yeast Anticancer Drug Screen. Data for the mec2-1 strain (AID 157); conditions: S. cerevisiae mec2-1 strain, hits give high values
# Outline: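 Cells of the genetically defined mec2-1 yeast strain are incubated with test compound. Inhibition of growth is calculated against vehicle-treated controls.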
# [3] = NCI Yeast Anticancer Drug Screen. Data for the sgs1 mgt1 strain (AID 161);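 note: 0% = growth of cultures given vehicle only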; conditions: S. cerevisiae sgs1 mgt1 strain, hits give high values
# Outline: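 Genetically altered yeast, compound exposure, growth inhibition relative to vehicle.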
# [4] = NCI Yeast Anticancer Drug Screen. Data for the cln2 rad14 strain (AID 165);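 note: 0% = growth equal to vehicle treated cultures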; conditions: S. cerevisiae cln2 rad14 strain, hits give high values
# Outline: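 The screen exposed genetically defined yeast (cln2 rad14) to test compounds and scored growth inhibition relative to vehicle-treated controls.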
# [5] = NCI Yeast Anticancer Drug Screen. Data for the bub3 strain (AID 167); conditions: S. cerevisiae bub3 mutant strain, hits give high values
# Outline: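 Yeast carrying a defined mutation is treated with each compound, and growth is compared with that of vehicle-exposed cells to give inhibition.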
# [6] = NCI Yeast Anticancer Drug Screen. Data for the mlh1 rad18 strain (AID 175); conditions: S. cerevisiae mlh1 rad18 strain growth inhibition, hits give high values
# Outline: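 Compound-treated yeast growth, normalised to vehicle controls. Strain bears defined DNA repair mutations.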
# [7] = at 5.0 µM (retest, dose inferred, filed as 0.5)
# [8] = at 50.0 µM (retest, dose inferred, filed as 5.0)
Structure (SMILES),"growth inhibition [1, 7]","growth inhibition [1, 8]",growth inhibition ([1]; at 50.0 µM),"growth inhibition [2, 7]","growth inhibition [2, 8]",growth inhibition ([2]; at 50.0 µM),"growth inhibition [3, 7]","growth inhibition [3, 8]",growth inhibition ([3]; at 50.0 µM),"growth inhibition [4, 7]","growth inhibition [4, 8]",growth inhibition ([4]; at 50.0 µM),"growth inhibition [5, 7]","growth inhibition [5, 8]",growth inhibition ([5]; at 50.0 µM),"growth inhibition [6, 7]","growth inhibition [6, 8]",growth inhibition ([6]; at 50.0 µM)
O=C(CC(=O)c1ccccc1)CC(=O)c1ccccc1,31%,81% (active),87.7% (active),24%,85% (active),68.5%,38%,85% (active),74.7% (active),31%,55%,65.9%,44%,95% (active),88.7% (active),38%,95% (active),84% (active)
Cn1c(=O)c2c(nc(OCC(C)(C)C)n2C)n(C)c1=O,4%,2%,-5.2%,0%,5%,10.9%,3%,-1%,26.1%,9%,8%,8.75%,0%,3%,16.9%,-13%,3%,23.8%
COC(=O)c1ccc(NCc2c(O)ccc(O)c2Br)cc1Cl,21%,99% (active),89.5% (active),14%,99% (active),92.2% (active),21%,99% (active),89.1% (active),25%,99% (active),90.2% (active),22%,99% (active),91.8% (active),25%,98% (active),91.7% (active)
CCN(C(=O)c1ccccc1C)C(c1ccccc1)P(=O)(c1ccccc1)c1ccccc1 (configuration not stated),61%,99% (active),78.6% (active),67%,98% (active),86.3% (active),28%,98% (active),87.7% (active),54%,98% (active),53.8%,61%,96% (active),87.2% (active),61%,99% (active),84.7% (active)
NNc1cccc(C(F)(F)F)c1,19%,90% (active),83.7% (active),-41%,54%,79.5% (active),-16%,28%,88.5% (active),13%,55%,50.1%,-1%,97% (active),88% (active),34%,93% (active),83.5% (active)
CC(=O)Nc1ccc2c(ccc3cccc[n+]32)c1,-2%,0%,96.7% (active),-10%,-6%,97.2% (active),1%,10%,95.8% (active),-2%,-6%,95.2% (active),-7%,-13%,96.5% (active),-1%,-3%,96.3% (active)
O=C1CCCCO1,1%,3%,-15.8%,-1%,-3%,-19.4%,0%,-4%,-27.1%,3%,-2%,19.4%,-1%,-3%,-43.3%,0%,1%,-4.85%
COc1ccccc1C(=O)N(Cc1ccccc1)c1ccc(Cl)c(C(=O)OC(C)C)c1,28%,59%,15.3%,-7%,14%,1.25%,1%,33%,-33.3%,-6%,14%,10.5%,-55%,15%,-8.1%,3%,31%,19.1%
C1=C(c2ccccc2)C(c2ccccc2)C(c2ccccc2)C/C1=N/OCCN1CCCC1 (configuration not stated),30%,99% (active),99% (active),55%,99% (active),99.6% (active),17%,100% (active),99.6% (active),-9%,98% (active),55.1%,39%,99% (active),99.2% (active),78% (active),99% (active),97.7% (active)
COc1cc2c(cc1O)CCN[C@@]21CS[C@H]2c3c(OC(C)=O)c(C)c4c(c3C(COC1=O)N1C2C2c3c(cc(C)c(OC)c3O)CC([C@@H]1O)N2C)OCO4 (some centres not stated),98% (active),99% (active),92.7% (active),99% (active),99% (active),94% (active),99% (active),99% (active),93.4% (active),99% (active),99% (active),91.6% (active),99% (active),99% (active),93.2% (active),99% (active),99% (active),92% (active)
O=[N+]([O-])c1cccc(Cl)c1C(Nc1nncs1)Nc1nncs1,7%,60%,55.5%,7%,41%,27.7%,10%,67%,73.9% (active),-1%,20%,26.6%,-2%,22%,33.8%,3%,82% (active),68.3%
Cc1cc(CC(O)(C(F)(F)F)C(F)(F)F)cc(CC(O)(C(F)(F)F)C(F)(F)F)n1,12%,99% (active),99.2% (active),5%,98% (active),98.5% (active),-3%,98% (active),98.2% (active),9%,98% (active),98% (active),-16%,99% (active),99.2% (active),6%,99% (active),99% (active)
c1nc2nc(N3CCOCC3)nc(N3CCCCC3)c2[nH]1,-22%,-14%,-1.35%,-18%,-18%,3.25%,2%,2%,2.45%,-2%,0%,6.7%,-1%,-9%,-43.2%,-19%,10%,-0.15%
O=C(O)C1C2CC3CC(C2)CC1C3 (configuration not stated),2%,42%,20%,8%,47%,5.85%,7%,60%,-4.9%,3%,21%,-67.8%,16%,86% (active),75.5% (active),0%,82% (active),9.35%
Cc1ccc(S(=O)(=O)NC(CCC(=O)Nc2ccccc2)C(=O)O)cc1 (configuration not stated),-4%,0%,12.8%,-4%,-4%,18.9%,-6%,-20%,21.2%,-5%,-15%,22%,-3%,2%,96.2% (active),0%,-2%,40.5%
NC(=S)n1nc(-c2ccccc2)c(N=Nc2ccccc2Cl)c1-c1ccccc1,3%,84% (active),94.8% (active),0%,58%,55.5%,1%,83% (active),72.9% (active),21%,92% (active),73.9% (active),16%,92% (active),93.7% (active),2%,71% (active),90.6% (active)
N=c1n(CC(=O)NC23CC4CC(CC(C4)C2)C3)c2ccccc2n1CC(=O)NC12CC3CC(CC(C3)C1)C2,-4%,34%,59.1%,-15%,8%,34.2%,-2%,42%,44.5%,-14%,25%,44%,-19%,12%,59.5%,-5%,27%,79.1% (active)
CCC(=O)Oc1ccc(-c2ccccc2)cc1Cl,-3%,98% (active),97% (active),-3%,99% (active),98.2% (active),-2%,96% (active),97.5% (active),-2%,98% (active),96% (active),14%,99% (active),98.8% (active),0%,98% (active),98.2% (active)
COc1ccc(C(c2ccccc2C(=O)O)c2ccc(OC)c3ccccc23)c2ccccc12,47%,94% (active),59.6%,70% (active),96% (active),88.8% (active),97% (active),96% (active),87.8% (active),96% (active),95% (active),89% (active),94% (active),95% (active),89.8% (active),97% (active),96% (active),88.7% (active)
